Source: PubChem
HP1b binding inh = HP1-beta chromodomain-methylated histone interaction inhibition; P83916; AlphaScreen HP1-beta / biotin-H3K9me3 peptide binding; Potency, µM (highest dose often 114 µM), without a hit: at the top dose activity change, negative = inhibition, hits mostly inhibitors; 0.56% of 390,000 active; further: nearly all actives have a fitted effect of over 70% in size
Target sequence (P83916 whole entry, looked up): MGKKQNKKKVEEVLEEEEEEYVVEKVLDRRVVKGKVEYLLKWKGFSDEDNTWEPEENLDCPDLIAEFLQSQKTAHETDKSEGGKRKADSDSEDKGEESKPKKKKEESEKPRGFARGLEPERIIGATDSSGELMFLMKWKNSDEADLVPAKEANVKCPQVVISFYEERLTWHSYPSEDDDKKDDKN
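AlphaScreen: HP1-beta (50 nM) preformed 30 min with biotin-H3(1-18)K9me3 peptide (50 nM) in PBS pH 7.4, 0.01% Tween-20. Compound added for 30 min at RT, then streptavidin donor/nickel chelate acceptor beads (10 ug/mL) for 30 min.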
G9a inh = inhibitors of human histone lysine methyltransferase G9a; Q96KQ7; 8.8% of 350,000 active; G9a H3K9 monomethylation, AlphaScreen, 2 h; AID 504332; Potency, µM (doses to about 102 µM), for the others: top-dose activity, negative = inhibition, hits mostly inhibitors; further: on the % scale 0 is the no-effect control and ±100 the full control effect; nearly all actives have a fitted effect of over 75% in size
Target sequence (Q96KQ7 913-1193 limits assumed): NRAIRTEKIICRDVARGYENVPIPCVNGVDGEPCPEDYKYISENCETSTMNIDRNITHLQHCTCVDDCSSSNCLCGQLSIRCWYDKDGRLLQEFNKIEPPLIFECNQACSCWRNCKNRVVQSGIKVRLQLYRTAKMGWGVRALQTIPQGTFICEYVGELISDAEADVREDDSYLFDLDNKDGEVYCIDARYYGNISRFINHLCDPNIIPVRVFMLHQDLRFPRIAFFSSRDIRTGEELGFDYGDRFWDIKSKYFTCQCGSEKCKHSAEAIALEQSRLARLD
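Readings reflect AlphaScreen signal from monomethyl-H3K9 antibody detection. HMT at 20 nM; substrate b-H3K9 500 nM; cofactor SAM 20 uM; 2 h RT reaction; compounds tested as titrations in qHTS with 15 min preincubation.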
BAZ2B inh = blocks human BAZ2B; AlphaScreen BAZ2B-H3K14Ac peptide displacement; Potency, µM (doses to about 114 µM), without a hit: at the highest dose activity change, negative = inhibition, actives largely listed as inhibitors; Q9UIF8; 4.4% of 360,000 active; further: on the % scale 0 is the no-effect control and ±100 the full control effect; nearly all actives have a fitted effect of over 60% in size
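Multi-concentration screen (max 110 uM) measuring displacement of acetylated histone H3 peptide from BAZ2B by AlphaScreen, using 50 nM protein, 50 nM peptide and 10 ug/mL streptavidin donor plus Ni-chelate acceptor beads.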
JMJD2A Tudor inh = blocks the human JMJD2A Tudor domain; AlphaScreen JMJD2A-Tudor / H3K4me3 peptide binding; Potency, µM (highest dose often 114 µM), without a hit: at the highest dose activity change, negative = inhibition, usual class: inhibitors; 4.4% of 390,000 active; further: on the % scale 0 is the no-effect control and ±100 the full control effect; nearly all actives have a fitted effect of over 50% in size
PLK1 PBD block = blocks phosphopeptide binding to human PLK1 polo-box domain. P53350. 2.8% of 360,000 active. Potency, µM, inactives show max response, negative = inhibition, most hits filed as inhibitors. Plk1 PBD binding of FITC phosphopeptide, fluorescence polarization. AID 720504; further: series mostly up to about 57 µM; on the % scale 0 is the no-effect control and ±100 the full control effect; nearly all actives have a fitted effect of over 65% in size
Sfp PPTase inh = inhibitors of Bacillus subtilis Sfp phosphopantetheinyl transferase; 3.5% of 310,000 active; Q9F4F7; Potency, µM, without a hit: largest response in the series, negative = inhibition, most hits filed as inhibitors; Biochemical Sfp PPTase activity, qHTS;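 further: the enzyme is Sfp with the accession as filed and its product quenches rhodamine fluorescence; 0% = enzyme reaction without inhibitor and -100% = no enzyme wells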
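Step 1, compound plus 15 nM Sfp-PPTase, 15 min, room temperature. Step 2, add rhodamine-CoA (5 uM) and BHQ-2-YbbR (12.5 uM). Step 3, read 525/598 nm fluorescence at 0 and 30 min.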
* hit, by the source's call; ? = inconclusive; nt = no result shown; [ ] = remark or other dose. Compounds with a hit are over-represented: about 12% of the library has one in this group of screens. The call rests on the fitted dose curve; in most records, active means well fitted curve in the direction sought with a large enough effect; inconclusive means small, poorly fitted or top-dose-only effect, or another doubt; inactive means no such curve, though single readings can be large; an effect the other way counts as inactive or inconclusive. Potency means the concentration at half of the fitted maximal effect.

SMILES | HP1b binding inh | G9a inh | BAZ2B inh | JMJD2A Tudor inh | PLK1 PBD block | Sfp PPTase inh
Cc1ccc(N=Nc2c(C)[nH]n(-c3ccccc3)c2=O)c(C)c1 | 22µM* | -14% | 13% | 11µM* | 8.4µM* | -19%
CC(C)(C)C(C(=O)NCc1ccccc1)N1CCN(C(=O)C2CCCO2)CC1 (stereo not given) | nt | nt | nt | nt | -1% | nt
Cc1cc(NC(=O)CSc2ncnc3sccc23)no1 | 45% | 1% | -15% | -9% | -3% | -4%
CNC(=S)Nc1ccc(Cc2ccncc2)cc1 | 41% | 8% | -3% | -5% | -2% | 5%
CCCCC1NC(C(=O)O)CS1 (stereo not given) | ? | 5µM* | 50µM* | 32µM* | -4% | ?
Cc1ccc(S(=O)(=O)NC(=O)CSc2nc3ccccc3s2)cc1 | 25% | 50µM* | -1% | -17% | ? | 3%
COc1ccc(/C=C/C(=O)c2ccc[nH]2)c(OC)c1OC | 21% | 9%[59 µM] | -2% | -21%[57.1 µM] | -7% | 7%
Cc1c(N=C2NN=C(c3ccc(Cl)cc3)CS2)c(=O)n(-c2ccccc2)n1C | 1% | 10µM* | -26% | -30% | ? | 50µM*
CCOC(=O)C1CCCN(CCC(=O)Nc2ccccc2)C1 (stereo not given) | 48% | ? | -5% | 5% | -1% | 22%
COCCNC(=O)C1(C)CCCN(CCC(=O)c2ccc(Br)cc2)C1 (stereo not given) | nt | nt | nt | nt | 9.5µM* | nt
COc1ccccc1CCC(=O)Oc1ccc(C#N)cc1OC | 117% | 25µM* | 2% | 42% | -4% | -9%
COc1ccccc1CNC(=O)c1ccc(Cl)c(NC2=NC3CS(=O)(=O)CC3S2)c1 (stereo not given) | 28% | 28% | -34% | -11% | -6% | 15%
CCCCN(CC)c1nc(-c2ccccc2F)nc2ccccc12 | 161% | 45%[59 µM] | 191% | 111% | nt | nt
Cc1ccc(S(=O)(=O)/N=C2\C=C(Nc3cccc(C(=O)O)c3)C(=O)c3ccccc32)cc1 | ? | 10µM* | 13µM* | 45µM* | 60µM* | -23%
CC(=O)Nc1sc(N/N=C\c2ccccc2F)nc1-c1cccs1 | ? | 10µM* | -4% | ? | -12% | -30%
COc1cccc(/C=C2\SC(N3CCC(C)CC3)=NC2=O)c1OC | -10% | 28µM* | -2% | -6% | ? | 50µM*
NS(=O)(=O)c1ccc(CNc2ncnc3sccc23)cc1 | 28% | ? | 3% | -3% | 2% | 22%
Cc1cc[n+]2c3c(cccc13)CCC2 | -14% | ? | 1% | ? | 13µM* | -1%
Cc1cccc(NC(=O)CCN2C(=O)C3C4C=CC(C4)C3C2=O)n1 (stereo not given) | -1% | -5% | -3% | -12%[11.4 µM] | 12µM* | 16%
Cc1cc(C)cc(NC(=O)C2CCCN2S(=O)(=O)c2ccc3nc(-c4ccccc4)[nH]c3c2)c1 (stereo not given) | 7% | ? | 79µM* | ? | nt | nt
CCOc1ccc(-c2cc(NC(=O)c3ccccc3)c(C(=O)OC)s2)cc1 | 56% | 2%[59 µM] | 11% | 12% | nt | nt
COc1ccc(-c2ccc(CCC(=O)O)n2-c2ccc(Cl)cc2C)cc1 | 2% | ? | ? | ? | nt | nt
O=C(N/C=C\c1ccccc1)NCc1ccc(Cl)cc1Cl | -13% | 25µM* | -1% | -13%[57.1 µM] | 21µM* | 12%
COc1ccc(N2CCN(C(C)C(=O)N3CCc4ccccc43)CC2)cc1 (stereo not given) | ? | 40µM* | ? | ? | -8% | 1%
CC1(C(=O)Nc2ccc3c(c2)OCCO3)CN(S(C)(=O)=O)CC(=O)N1CC(F)(F)F (stereo not given) | nt | nt | nt | nt | 1% | nt
SMILES | HP1b binding inh | G9a inh | BAZ2B inh | JMJD2A Tudor inh | PLK1 PBD block | Sfp PPTase inh
CC(C)N(C(=O)CSc1nnc(Cn2nnc3ccccc32)n1C)C(C)C | 37% | 42%[12.7 µM] | 11% | -1% | -1% | 0%
COc1ccc2c(c1OC)C(=O)OC2Nc1nc(-c2ccc(-c3ccccc3)cc2)cs1 (stereo not given) | ? | 40µM* | ? | ? | 27µM* | ?
COc1ccc(CCC(=O)OCc2csc(CC(=O)Nc3ccccc3C)n2)cc1 | 15% | nt | -3% | -18% | -9% | -9%
Cc1cc(CNc2ncnc3ccc(-c4ccc5c(c4)OCO5)cc23)c(C)o1 | nt | nt | nt | -33% | nt | nt
COc1ccc([N+](=O)[O-])cc1NC(=O)CSCc1cc(C)cc(C)c1 | -24% | -14% | -33% | ? | 30µM* | 5%
Cc1cc(C)nc(SCC(=O)N2CCC(C(N)=O)CC2)n1 | 38% | 11%[12.7 µM] | -1% | -8% | 0% | 7%
COc1cccc(C2c3[nH]c4ccccc4c3CCN2Cc2cnc(C)s2)c1OC (stereo not given) | -11% | 1% | 25µM* | ? | -10% | 2%
c1ccc([C@@H]2CN3CCSC3=N2)cc1 | nt | 22%[21.5 µM] | nt | nt | nt | 20%
CC1(C)OC(=O)C2(Cc3cc([N+](=O)[O-])ccc3N3CCCCC32)C(=O)O1 (stereo not given) | 19%[57 µM] | nt | nt | -9%[57.1 µM] | nt | nt
Cc1cc2oc(C(=O)N(Cc3ccc(N(C)C)cc3)Cc3ccco3)c(C)c2cc1Cl | ? | 13µM* | 13µM* | 13µM* | nt | nt
CCCCNCCOCCOc1ccc(C)cc1[N+](=O)[O-] | ? | 18µM* | ? | 2.8µM* | 0% | 3%
COc1cccc(/C=C/C(=O)N2CCN(S(=O)(=O)c3ccccc3)CC2)c1OC | 29% | 50µM* | ? | -2% | 5% | 4%
O=C(Nc1cc(N2CCOCC2)ncn1)NC1(C(F)(F)F)Oc2ccccc2O1 | 19% | 2.2µM* | -1% | 89µM* | -16% | 7%
O=C(COC(=O)COc1ccccc1[N+](=O)[O-])NCc1ccc2c(c1)OCO2 | 10% | nt | nt | -32% | -5% | nt
S=C(Nc1ccccc1Cl)N(Cc1ccccc1)Cc1ccccn1 | 54% | 5%[59 µM] | -5% | 18% | 0% | -28%
O=C(NNS(=O)(=O)c1ccc(Br)cc1)c1ccncc1 | 5% | 39%[0.501 µM] | -28% | ? | -4% | -4%
COC(=O)CCSCc1cn2cc(Cl)ccc2n1 | 49% | 40µM* | 4% | -15% | -6% | 13%
CCCCn1c(N)c(N(CC(C)C)C(=O)c2cc(C)oc2C)c(=O)[nH]c1=O | 17% | ? | -18% | -12% | -17% | 11%
Fc1ccccc1N1CCN(C(c2ccccn2)c2nnnn2C2CCCCC2)CC1 (stereo not given) | 16% | 14µM* | 79µM* | -28% | -2% | -23%
C/C=C\C1=CCCC1Nc1ncnc2ccc(-c3c(C)noc3C)cc12 (stereo not given) | nt | nt | nt | ? | nt | -2%
N#Cc1cc2c([nH]c1=S)CCCCCC2 | ? | ? | -4% | 3.2µM* | 27µM* | 10µM*
